What all share (assay): PBM; 200 nM protein, PBS
What all share (conditions): dsDNA, one strand shown

The target in experiment [1] is T1, SIX6 (Homo sapiens, UniProt O95475 114-200, L167I).
T1 sequence: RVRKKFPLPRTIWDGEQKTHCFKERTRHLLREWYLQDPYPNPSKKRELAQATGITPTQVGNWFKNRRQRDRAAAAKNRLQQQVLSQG

The target in experiment [2] is T2, SIX6 (Homo sapiens, UniProt O95475 114-200, L143V).
T2 sequence: T1 sequence with L30V, I54L

For experiment [3], the target named is T3, SIX6 (Homo sapiens, UniProt O95475 114-200, H141N).
T3 sequence: T1 sequence with H28N, I54L

For experiment [4], the target named is T4, SIX6 (Homo sapiens, UniProt O95475 114-200, T165P).
T4 sequence: T1 sequence with T52P, I54L

Experiment [5] addresses T5, SIX6 (Homo sapiens, UniProt O95475 114-200, L167M).
T5 sequence: T1 sequence with I54M

In experiment [6] the target is T6, SIX6 (Homo sapiens, UniProt O95475 114-200, L143M).
T6 sequence: T1 sequence with L30M, I54L

The target in experiment [7] is T7, SIX6 (Homo sapiens, UniProt O95475 114-200, L143I).
T7 sequence: T1 sequence with L30I, I54L

Experiment [8] has as its target T8, SIX6 (Homo sapiens, UniProt O95475 114-200, T165G).
T8 sequence: T1 sequence with T52G, I54L

Experiment [9] concerns the target T9, SIX6 (Homo sapiens, UniProt O95475 114-200, T139Q).
T9 sequence: T1 sequence with T26Q, I54L

The target of experiment [10] is T10, SIX6 (Homo sapiens, UniProt O95475 114-200, T165A).
T10 sequence: T1 sequence with T52A, I54L

In experiment [11] the target is T11, SIX6 (Homo sapiens, UniProt O95475 114-200, L167V).
T11 sequence: T1 sequence with I54V

For experiment [12], the target named is T12, SIX6 (Homo sapiens, UniProt O95475 114-200).
T12 sequence: T1 sequence with I54L

Experiment [13] deals with T13, SIX6 (Homo sapiens, UniProt O95475 114-200, T165I).
T13 sequence: T1 sequence with T52I, I54L

Residue numbers refer to the chain shown, from its start.

Drawing on paper PMC11006913, this text covers binding signal for eight sequences.

Take GTATCAAA: the binding signal was 11.4 upbm affinity estimate (log intensity, higher = more binding, comparable within an allelic series) with SIX6 [1]; 10.5 upbm affinity estimate (log intensity, higher = more binding, comparable within an allelic series) with SIX6 [2]; 11.4 upbm affinity estimate (log intensity, higher = more binding, comparable within an allelic series) with SIX6 [3]; 9.91 upbm affinity estimate (log intensity, higher = more binding, comparable within an allelic series) with SIX6 [4]; 10.8 upbm affinity estimate (log intensity, higher = more binding, comparable within an allelic series) in the experiment with SIX6 [5]; 11.2 upbm affinity estimate (log intensity, higher = more binding, comparable within an allelic series) with SIX6 [6]. Moreover, the binding signal is 10.4 upbm affinity estimate (log intensity, higher = more binding, comparable within an allelic series) with SIX6 [7]; 11.3 upbm affinity estimate (log intensity, higher = more binding, comparable within an allelic series) with SIX6 [8]; 11.2 upbm affinity estimate (log intensity, higher = more binding, comparable within an allelic series) with SIX6 [9]; 11.4 upbm affinity estimate (log intensity, higher = more binding, comparable within an allelic series) with SIX6 [10]; 11.2 upbm affinity estimate (log intensity, higher = more binding, comparable within an allelic series) with SIX6 [11]; 11.2 upbm affinity estimate (log intensity, higher = more binding, comparable within an allelic series) with SIX6 [12]. The binding signal with SIX6 [13] was 11.2 upbm affinity estimate (log intensity, higher = more binding, comparable within an allelic series).

Turning to CGATACCC, the binding signal was 11.2 upbm affinity estimate (log intensity, higher = more binding, comparable within an allelic series) with SIX6 [1]; 10.2 upbm affinity estimate (log intensity, higher = more binding, comparable within an allelic series) with SIX6 [2]; 11.3 upbm affinity estimate (log intensity, higher = more binding, comparable within an allelic series) with SIX6 [3]; 9.23 upbm affinity estimate (log intensity, higher = more binding, comparable within an allelic series) with SIX6 [4]; 10.4 upbm affinity estimate (log intensity, higher = more binding, comparable within an allelic series) with SIX6 [5]; 11 upbm affinity estimate (log intensity, higher = more binding, comparable within an allelic series) with SIX6 [6]. Moreover, the binding signal with SIX6 [7] is 10.4 upbm affinity estimate (log intensity, higher = more binding, comparable within an allelic series); with SIX6 [8], 11.3 upbm affinity estimate (log intensity, higher = more binding, comparable within an allelic series); in the experiment with SIX6 [9], 11.4 upbm affinity estimate (log intensity, higher = more binding, comparable within an allelic series); with SIX6 [10], 11.2 upbm affinity estimate (log intensity, higher = more binding, comparable within an allelic series); in the experiment with SIX6 [11], 10.9 upbm affinity estimate (log intensity, higher = more binding, comparable within an allelic series); with SIX6 [12], 11.1 upbm affinity estimate (log intensity, higher = more binding, comparable within an allelic series). Also, the binding signal in the experiment with SIX6 [13] is 11 upbm affinity estimate (log intensity, higher = more binding, comparable within an allelic series).

Regarding AGTGATAC, the binding signal with SIX6 [1] is 11.6 upbm affinity estimate (log intensity, higher = more binding, comparable within an allelic series); with SIX6 [2], 10.5 upbm affinity estimate (log intensity, higher = more binding, comparable within an allelic series); with SIX6 [3], 11.5 upbm affinity estimate (log intensity, higher = more binding, comparable within an allelic series); in the experiment with SIX6 [4], 9.81 upbm affinity estimate (log intensity, higher = more binding, comparable within an allelic series); in the experiment with SIX6 [5], 10.9 upbm affinity estimate (log intensity, higher = more binding, comparable within an allelic series); with SIX6 [6], 11.2 upbm affinity estimate (log intensity, higher = more binding, comparable within an allelic series). Also, the binding signal in the experiment with SIX6 [7] was 10.5 upbm affinity estimate (log intensity, higher = more binding, comparable within an allelic series); in the experiment with SIX6 [8], 11.6 upbm affinity estimate (log intensity, higher = more binding, comparable within an allelic series); with SIX6 [9], 11.5 upbm affinity estimate (log intensity, higher = more binding, comparable within an allelic series); in the experiment with SIX6 [10], 11.5 upbm affinity estimate (log intensity, higher = more binding, comparable within an allelic series); with SIX6 [11], 11.4 upbm affinity estimate (log intensity, higher = more binding, comparable within an allelic series); in the experiment with SIX6 [12], 11.2 upbm affinity estimate (log intensity, higher = more binding, comparable within an allelic series). In addition, in the experiment with SIX6 [13], the binding signal is 11.4 upbm affinity estimate (log intensity, higher = more binding, comparable within an allelic series).

Consider CGCACTCC, for which the binding signal was 8.92 upbm affinity estimate (log intensity, higher = more binding, comparable within an allelic series) with SIX6 [1]; 8.98 upbm affinity estimate (log intensity, higher = more binding, comparable within an allelic series) with SIX6 [2]; 8.96 upbm affinity estimate (log intensity, higher = more binding, comparable within an allelic series) with SIX6 [3]; 9.15 upbm affinity estimate (log intensity, higher = more binding, comparable within an allelic series) with SIX6 [4]; 8.96 upbm affinity estimate (log intensity, higher = more binding, comparable within an allelic series) with SIX6 [5]; 8.9 upbm affinity estimate (log intensity, higher = more binding, comparable within an allelic series) with SIX6 [6]. Also, the binding signal is 9.01 upbm affinity estimate (log intensity, higher = more binding, comparable within an allelic series) in the experiment with SIX6 [7]; 9.09 upbm affinity estimate (log intensity, higher = more binding, comparable within an allelic series) in the experiment with SIX6 [8]; 9 upbm affinity estimate (log intensity, higher = more binding, comparable within an allelic series) with SIX6 [9]; 9.06 upbm affinity estimate (log intensity, higher = more binding, comparable within an allelic series) with SIX6 [10]; 8.95 upbm affinity estimate (log intensity, higher = more binding, comparable within an allelic series) with SIX6 [11]; 9.04 upbm affinity estimate (log intensity, higher = more binding, comparable within an allelic series) in the experiment with SIX6 [12]. In addition, in the experiment with SIX6 [13], the binding signal is 8.97 upbm affinity estimate (log intensity, higher = more binding, comparable within an allelic series).

TGTATCAA: the binding signal was 11.2 upbm affinity estimate (log intensity, higher = more binding, comparable within an allelic series) in the experiment with SIX6 [1]; 10.4 upbm affinity estimate (log intensity, higher = more binding, comparable within an allelic series) with SIX6 [2]; 11.2 upbm affinity estimate (log intensity, higher = more binding, comparable within an allelic series) with SIX6 [3]; 9.94 upbm affinity estimate (log intensity, higher = more binding, comparable within an allelic series) with SIX6 [4]; 10.7 upbm affinity estimate (log intensity, higher = more binding, comparable within an allelic series) with SIX6 [5]; 11 upbm affinity estimate (log intensity, higher = more binding, comparable within an allelic series) in the experiment with SIX6 [6]. In addition, the binding signal is 10.4 upbm affinity estimate (log intensity, higher = more binding, comparable within an allelic series) with SIX6 [7]; 11.3 upbm affinity estimate (log intensity, higher = more binding, comparable within an allelic series) with SIX6 [8]; 11.2 upbm affinity estimate (log intensity, higher = more binding, comparable within an allelic series) with SIX6 [9]; 11.3 upbm affinity estimate (log intensity, higher = more binding, comparable within an allelic series) with SIX6 [10]; 11 upbm affinity estimate (log intensity, higher = more binding, comparable within an allelic series) in the experiment with SIX6 [11]; 11.1 upbm affinity estimate (log intensity, higher = more binding, comparable within an allelic series) with SIX6 [12]. In addition, in the experiment with SIX6 [13], the binding signal was 11.1 upbm affinity estimate (log intensity, higher = more binding, comparable within an allelic series).

Take CCATATAC: the binding signal with SIX6 [1] is 10.3 upbm affinity estimate (log intensity, higher = more binding, comparable within an allelic series); in the experiment with SIX6 [2], 10.1 upbm affinity estimate (log intensity, higher = more binding, comparable within an allelic series); in the experiment with SIX6 [3] it was 10.3 upbm affinity estimate (log intensity, higher = more binding, comparable within an allelic series); with SIX6 [4], 9.82 upbm affinity estimate (log intensity, higher = more binding, comparable within an allelic series); in the experiment with SIX6 [5], 10.3 upbm affinity estimate (log intensity, higher = more binding, comparable within an allelic series); in the experiment with SIX6 [6] it was 10.4 upbm affinity estimate (log intensity, higher = more binding, comparable within an allelic series). For the same sequence, the binding signal in the experiment with SIX6 [7] was 10.1 upbm affinity estimate (log intensity, higher = more binding, comparable within an allelic series); in the experiment with SIX6 [8] it was 10.4 upbm affinity estimate (log intensity, higher = more binding, comparable within an allelic series); in the experiment with SIX6 [9] it was 10.5 upbm affinity estimate (log intensity, higher = more binding, comparable within an allelic series); with SIX6 [10] it was 10.3 upbm affinity estimate (log intensity, higher = more binding, comparable within an allelic series); with SIX6 [11], 10.2 upbm affinity estimate (log intensity, higher = more binding, comparable within an allelic series); in the experiment with SIX6 [12] it was 10.4 upbm affinity estimate (log intensity, higher = more binding, comparable within an allelic series). Also, in the experiment with SIX6 [13], the binding signal was 10.3 upbm affinity estimate (log intensity, higher = more binding, comparable within an allelic series).

Regarding ATGATACC, the binding signal with SIX6 [1] was 11.6 upbm affinity estimate (log intensity, higher = more binding, comparable within an allelic series); with SIX6 [2], 10.5 upbm affinity estimate (log intensity, higher = more binding, comparable within an allelic series); with SIX6 [3], 11.6 upbm affinity estimate (log intensity, higher = more binding, comparable within an allelic series); in the experiment with SIX6 [4] it was 9.82 upbm affinity estimate (log intensity, higher = more binding, comparable within an allelic series); with SIX6 [5] it was 11 upbm affinity estimate (log intensity, higher = more binding, comparable within an allelic series); in the experiment with SIX6 [6] it was 11.3 upbm affinity estimate (log intensity, higher = more binding, comparable within an allelic series). The binding signal was 10.6 upbm affinity estimate (log intensity, higher = more binding, comparable within an allelic series) with SIX6 [7]; 11.7 upbm affinity estimate (log intensity, higher = more binding, comparable within an allelic series) with SIX6 [8]; 11.5 upbm affinity estimate (log intensity, higher = more binding, comparable within an allelic series) in the experiment with SIX6 [9]; 11.6 upbm affinity estimate (log intensity, higher = more binding, comparable within an allelic series) in the experiment with SIX6 [10]; 11.4 upbm affinity estimate (log intensity, higher = more binding, comparable within an allelic series) in the experiment with SIX6 [11]; 11.4 upbm affinity estimate (log intensity, higher = more binding, comparable within an allelic series) in the experiment with SIX6 [12]. In addition, the binding signal in the experiment with SIX6 [13] is 11.3 upbm affinity estimate (log intensity, higher = more binding, comparable within an allelic series).

Regarding AGGATATC, the binding signal was 11.1 upbm affinity estimate (log intensity, higher = more binding, comparable within an allelic series) with SIX6 [1]; 10.2 upbm affinity estimate (log intensity, higher = more binding, comparable within an allelic series) with SIX6 [2]; 11.1 upbm affinity estimate (log intensity, higher = more binding, comparable within an allelic series) with SIX6 [3]; 9.73 upbm affinity estimate (log intensity, higher = more binding, comparable within an allelic series) with SIX6 [4]; 10.7 upbm affinity estimate (log intensity, higher = more binding, comparable within an allelic series) with SIX6 [5]; 10.9 upbm affinity estimate (log intensity, higher = more binding, comparable within an allelic series) with SIX6 [6]. Further, the binding signal in the experiment with SIX6 [7] is 10.3 upbm affinity estimate (log intensity, higher = more binding, comparable within an allelic series); with SIX6 [8] it was 11.2 upbm affinity estimate (log intensity, higher = more binding, comparable within an allelic series); in the experiment with SIX6 [9], 11.1 upbm affinity estimate (log intensity, higher = more binding, comparable within an allelic series); with SIX6 [10], 11.1 upbm affinity estimate (log intensity, higher = more binding, comparable within an allelic series); in the experiment with SIX6 [11] it was 10.9 upbm affinity estimate (log intensity, higher = more binding, comparable within an allelic series); in the experiment with SIX6 [12] it was 10.9 upbm affinity estimate (log intensity, higher = more binding, comparable within an allelic series). For the same sequence, in the experiment with SIX6 [13], the binding signal is 10.9 upbm affinity estimate (log intensity, higher = more binding, comparable within an allelic series).
